High-throughput results deposited in PubChem BioAssay by National Center for Advancing Translational Sciences (NCATS).
Pf Dd2 growth: Plasmodium falciparum Dd2 growth inhibition; P. falciparum Dd2 growth, SYBR Green, 72 h; Potency, µM (doses to about 28.9 µM), for the others: at the highest dose activity, negative = inhibition, actives largely listed as inhibitors; 120,000 tested, 4.3% active; AID 1347417; active means well fitted inhibition curve with a large enough effect;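 further: plate controls were DMSO vehicle for no effect and reference drug for full effect; nearly all actives have a fitted effect of over 65% in size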
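Readout: SYBR Green fluorescence, 485 nm excitation, 535 nm emission, after ~16 h lysis at 37C. Before that, Dd2-infected red cells (2.5% hematocrit) grew 72 h with compound, 29 uM top final concentration.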
The depositor's hits bear a star; i = inactive; [ ] = another dose, or the depositor's remark. The entries come from a sample that favours hits as a whole. Potency means the concentration at half of the fitted maximal effect.

SMILES | Pf Dd2 growth
Cn1nccc1C(=O)N1CCC[C@H](n2c(=O)n(C)c3cccnc32)C1 | i
O=C1NC(=NC2CCCC2)C2(CCCN(Cc3ccc(F)cc3)C2)N1c1cc(F)cc(F)c1 (centres undefined) | 7.9µM*
Cc1cc(/C=C(\C#N)C(=O)Nc2ccccc2)c(C)n1-c1ccc(F)cc1 | -15%
Cc1ccc(N2CCC(NC(=O)c3ccc(N(C)C)cc3)C2=O)cc1C (centres undefined) | -10%
COc1ccccc1-c1cnc(NC(=O)c2cnccn2)c2c1CCO2 | -10%[44.1 µM]
C[C@H]1CCCN1C(=O)c1nnc(CNc2ccccc2Cl)n1-c1ccccc1 | -7%[44.1 µM]
C[C@@H]1CN(C(=O)c2coc(COc3cccc(F)c3)n2)C[C@H](C)O1 | -4%
CNc1ccc(C)cc1C(=O)NC(C(=O)O)c1c(C)n[nH]c1C (centres undefined) | 26%
Cc1ccc(NC(=O)c2c(C)oc3ccc(O)c(CN(C)Cc4ccccc4)c23)c(C)c1 | 1.3µM*
CCCS(=O)(=O)NCc1cccnc1Oc1cccc(C(F)(F)F)c1 | -22%
COc1ccc(C2(C(=O)N3CCC(F)CC3)CCOCC2)cc1 | 13%
O=C(NC1CC1)c1ccccc1OC1CN(Cc2cccc(F)c2)C1 | -14%
O=C1Nc2ccccc2CC12CCN2Cc1ccc(C(F)(F)F)cc1 (centres undefined) | i
c1ccc(CC2=NOC3(CCN(CC4CCCCC4)CC3)C2)cc1 | 3.5µM*
C[C@@H](NC(=O)C[C@@H]1c2nc(-c3cccnc3)sc2C[C@@H]2[C@](C)(CO)[C@H](O)CC[C@]21C)c1ccccc1 | -24%
COc1ccc(-c2nc(CSCC(=O)N3CCN(c4cc(Cl)ccc4C)CC3)c(C)o2)cc1 | i
CN1C(=O)C(CC(=O)NC2CC2)=C2CCCCC21 (centres undefined) | -12%
CC(=O)c1ccc(NC(=O)N[C@@H]2C=C(C(=O)N[C@H](C)C(N)=O)C[C@@H](O)[C@@H]2O)cc1 | -1%[44.1 µM]
Cc1cc(C)n2nc(CC(=O)NCc3cc(-c4ccco4)on3)nc2n1 | -8%
CCCN(C(=O)c1cn(CC(C)C)c(=O)c2cc(OC)c(OC)cc12)c1cccc(C)c1 | -17%
CCn1nc(C)c(-c2cc(C(=O)NCC34CCC=C3N(C)C(=O)CC4)no2)c1C (centres undefined) | -14%
O=C(NCc1cccnc1)c1nc(-c2ccccc2)cc2[nH]ccc12 | i
CNC(=O)[C@@H]1C[C@H](n2cc(CNC(=O)Nc3cccc(Cl)c3)nn2)CN1 | 0%
COc1ccc2[nH]cc(CCNC(=O)c3cnn(-c4ccccc4Cl)c3C3CCN(C(=O)OC(C)(C)C)CC3)c2c1 | 5.6µM*
COc1ccc(-c2cc(-c3ccccc3)nc(SCC(=O)Nc3ccccc3F)c2C#N)cc1 | 22%
SMILES | Pf Dd2 growth
CC(C)c1ccc(Nc2c(-c3ccccc3O)nc3cnccn23)cc1 | 3.5µM*
Cc1sc2c(c1C)c(=O)n(Cc1ccccc1)c(=O)n2CC(=O)N(C)c1ccccc1 | 29%
COc1ccc2[nH]cc(CCNC(=O)Nc3ccc(F)cc3)c2c1 | 19%
CC(C)c1ccc(Nc2n[nH]c(C(O)C3CC3)n2)cc1 (centres undefined) | -8%[44.1 µM]
c1ccc(Nc2cc3c(cn2)CN(Cc2ncc[nH]2)CCN3)cc1 | 7%[44.1 µM]
CCC(C)NC(=O)c1ccc2c(c1)N(Cc1cccc(Cl)c1)C(=O)c1ccccc1S2=O (centres undefined) | -23%
COc1ccc(N2C(=O)C3(CCCCC3)C2C(=O)NCCCN2CCCC2)cc1 (centres undefined) | 4.5µM*
COc1ccc(C(=O)NC2CCN(c3cnn(C)c(=O)c3)CC2)c(OC)c1 | -19%
O=[S+]1([O-])CCCN1C1CCN([S+](=O)([O-])c2ccc(C(F)(F)F)cc2)CC1 | 10%
COc1ccc2c(c1)nc1n2[C@@H](CNC(C)C)COC1 | i
CC1=C[C@@H](CNC(=O)CCCC(=O)O)[C@H](C(C)C)C[C@H]1Cc1nc2ccccc2[nH]1 | -19%[44.1 µM]
CCOc1ccc(CNC(=O)c2[nH]c3ccccc3c2Sc2ccc(C)cc2)cc1 | -5%
CS(=O)(=O)NC[C@H]1Cn2c(-c3ccc(F)cc3)cnc2CO1 | -4%[44.1 µM]
Cn1cc(C(=O)N2CCC(F)(c3nc(-c4ccncc4)no3)CC2)cn1 | -8%
O=C(COc1ccccc1)NCCC1CCN(C(=O)Nc2ccccc2)CC1 | 11µM*
C=CCOC(=O)C1=C(C)N=C2SC=C(CC(=O)NCc3ccc(F)cc3)N2C1c1ccccc1C (centres undefined) | 3.2µM*
CCS(=O)(=O)N(C1CC1)C1CCOC2(CCN(C(=O)CCCc3ccccc3)CC2)C1 (centres undefined) | i
Cc1ccsc1C(=O)N1CCN(c2cc(-c3ccccc3)[nH]n2)CC1 | i
Cc1ccc2[nH]c(CN3CC[C@H]4NCCC[C@]4(CO)C3)cc(=O)c2c1 | -30%
Clc1ccccc1C1(c2ccnc(C3CC3)n2)CCNCC1 | 2.2µM*
COc1cccc([C@@H]2CN(C(=O)c3ccc(CO)o3)C[C@H]2C(=O)O)c1 | 1%
O=C(c1cccc(Cl)c1)N1CCCC2(Cc3ccccc3NC2=O)C1 (centres undefined) | i
CN(C)[C@@H]1CN(C(=O)c2cc(F)cc(F)c2)C[C@H]1CO | 11%
CN1CC(=O)N(c2cccc(F)c2)Cc2c1ncnc2N1CCC(F)CC1 | 0%
O=C(CN1C(=O)CC(c2ccccc2)=Nc2ccccc21)Nc1ccc(Br)cc1 | 10µM*
SMILES | Pf Dd2 growth
CCCc1noc(-c2cn(C3CCN(C(=O)c4sccc4C)CC3)nn2)n1 | i
COc1ccc(CNC(=O)N2CCC(c3noc(-c4cccnc4)n3)C2)cc1 (centres undefined) | i[5.79 µM]
Cc1nnc2n1CCC(N(C)C(=O)c1cncc(Br)c1)CC2 (centres undefined) | 9%
COc1ccc(C(=O)N2CCN(c3cc(-c4cccs4)[nH]n3)CC2)c(C)c1 | i
CCCCc1ccc(C(=O)Nc2ccc3nc(N4CCN(CC)CC4)cc(C)c3c2)cc1 | 4.5µM*
CCC(=O)N1CCc2cc(CNC(=O)c3ccc(C#N)cc3)ccc21 | 65%
COc1nc2c(cc1CNC(=O)CC1CC1)C(=O)N(CCc1ccccn1)C2 | -23%
CCN1CCCC(c2nc3ccc(C)cc3c(=O)[nH]2)C1 (centres undefined) | -17%[44.1 µM]
c1cn(CCN2CCCC2)c(-c2cc3n(n2)CCNC3)n1 | -2%
CC(Cn1cccn1)C(=O)N1CCC(Oc2ccccc2)(C(=O)O)CC1 (centres undefined) | -7%
O=C1[C@H]2CN(Cc3ccc(Cl)cc3)C[C@H]2C(=O)N1Cc1ccc2c(c1)OCO2 | -4%
O=C(Cn1nc(-c2ccc(Cl)cc2)c2ccccc2c1=O)Nc1cccc(Br)c1 | -8%
C(Cc1noc(C2CNC2)n1)OCC1CC1 | 5µM*
O=C1CCN(Cc2cccnc2)CCCC(C(=O)N2CCOCC2)CCN1 (centres undefined) | 6%
Cc1c(Cl)cccc1-n1ncc(C(=O)N2CCN(c3ncccn3)CC2)c1C1CCN(C(=O)OC(C)(C)C)CC1 | i
COc1ccc(-c2noc(-c3nnn4c3COC(c3ccc(F)cc3)C4)n2)c(OC)c1 (centres undefined) | -4%
CCOC(=O)c1c(NC(=O)c2ccc(OC)cc2)sc2c1CCCCC2 | 30%
Cc1ccc(CN2C(=O)[C@@H]3C[C@@H](O)CN3C3(CN(Cc4ccc(Cl)cc4)C3)C2=O)o1 | -13%[44.1 µM]
